PubChem BioAssay (NCATS)
Inconclusive results are not listed. A number with no mark means an inactive call. Calls of active or inactive are those of the source. The call rests on the fitted dose curve; in most records, active means well fitted cell-killing curve with a large enough effect; inconclusive means small, poorly fitted or top-dose-only effect, or effect the other way; inactive means no such curve, though single readings can be large or run the other way.

Assay: Quantitative High-Throughput drug screen in 47 multiple myeloma cell lines against the NCATS MIPE library collection: KMM1_JCRB cell viability assay (AID 1918960); further: nearly all actives have a fitted effect of over 30% in size
Conditions: KMM1 myeloma viability, CellTiter-Glo ATP luminescence, 48 h; series mostly up to 45.8 µM; viability (% of DMSO): at the top concentration
Summary of the method: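 500 cells/well; MIPE 4.0 library pinned in; 48 h, 37 °C, 5% CO2; CellTiter-Glo ATP luminescence. Controls: DMSO = 100% viability, medium only = 0%.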
Potency means the concentration at half of the fitted maximal effect.

| Structure (SMILES) | viability (% of DMSO) [%] | Potency |
| --- | --- | --- |
| OCc1ccc(-c2ccc(-c3ccc(CO)s3)o2)s1 | 110 |  |
| Clc1ccc2ncc(-c3cccc(NC4CNC4)n3)n2c1 |  | 2.35 µM (active) |
| CC1(C)CCC(c2ccc(Cl)cc2)=C(CN2CCN(c3ccc(C(=O)NS(=O)(=O)c4ccc(N[C@H](CCN5CCOCC5)CSc5ccccc5)c(S(=O)(=O)C(F)(F)F)c4)cc3)CC2)C1 |  | 1.87 µM (active) |
| COc1cc2c(Nc3ccc(NC(=O)c4ccccc4)cc3)ncnc2cc1OCCCN1CCOCC1 |  | 6.62 µM (active) |
| NCC(=O)Nc1ccc(-n2nc(C(F)(F)F)cc2-c2ccc3c(ccc4ccccc43)c2)cc1 |  | 5.26 µM (active) |
| C1Cc2[nH]nc(-c3nn[nH]n3)c2C1 | 93.7 |  |
| O=C(O)CCCc1c[nH]c2ccccc12 | 92.9 |  |
| C[C@]1(CO)CN(c2cc(C(=O)Nc3ccc4c(c3)-c3c(c(C(N)=O)nn3-c3ccc(F)cc3)CC4)c(Cl)cn2)C[C@@]1(C)CO |  | 0.209 µM (active) |
| NC1(Cc2ccc(Cl)cc2)CCN(c2ncnc3[nH]ccc23)CC1 |  | 3.72 µM (active) |

Assay: Quantitative High-Throughput drug screen in 47 multiple myeloma cell lines against the NCATS MIPE library collection: Karpas417_ECACC cell viability assay (AID 1918961)
Conditions: Karpas417 myeloma viability, CellTiter-Glo ATP luminescence, 48 h; viability (% of DMSO): at 45.8 µM (top of the series)
Summary of the method: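 CellTiter-Glo luminescence (ATP) after 48 h compound exposure, 37C/5% CO2; 500 cells/well; MIPE 4.0 approved/investigational drugs pinned in; DMSO = 100%, media only = 0% viability.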

| Structure (SMILES) | Potency | viability (% of DMSO) |
| --- | --- | --- |
| Cc1cc(Nc2nc(N[C@@H](C)c3ccc(F)cc3)c(C#N)cc2F)n[nH]1 | 0.209 µM (active) |  |
| CC(C)c1cc(-c2n[nH]c(=O)n2-c2ccc3c(ccn3C)c2)c(O)cc1O | 0.0166 µM (active) |  |
| COc1cc(-c2nn(C3CCC(N4CCN(C(C)=O)CC4)CC3)c3ncnc(N)c23)ccc1NC(=O)c1cc2ccccc2n1C (configuration not stated) |  | 126% |
| CCNC(=O)Nc1ccc2ncc(Nc3ccc(C)cc3)nc2n1 | 0.059 µM (active) |  |
| C=CC(=O)Nc1cccc(Oc2nc(Nc3ccc(N4CCN(C)CC4)cc3OC)ncc2Cl)c1 |  | 4.75% |
| NC(=O)c1c(OCc2c(F)cc(Br)cc2F)nsc1NC(=O)NCCCCN1CCCC1 |  | 234% |
| O=c1c2ccccc2nc2n1CCc1c-2[nH]c2ccccc12 |  | 64.6% |
| C[C@]12CC[C@H](O)CC1=CCC1C2CC[C@]2(C)C(n3cnc4ccccc43)=CCC12 (some centres not stated) |  | 109% (active) |
| Clc1ccc2ncc(-c3cccc(NC4CNC4)n3)n2c1 |  | 194% |
| COc1cc2c(Nc3ccc(NC(=O)c4ccccc4)cc3)ncnc2cc1OCCCN1CCOCC1 |  | 112% (active) |
| CC(C)c1noc(N2CCC(COc3ccc(-c4ccc(S(C)(=O)=O)cc4)nc3)CC2)n1 |  | 147% |
| NC(=O)c1cccc2cn(-c3ccc([C@@H]4CCCNC4)cc3)nc12 |  | 72.2% (active) |
| C[C@]1(CO)CN(c2cc(C(=O)Nc3ccc4c(c3)-c3c(c(C(N)=O)nn3-c3ccc(F)cc3)CC4)c(Cl)cn2)C[C@@]1(C)CO | 2.64 µM (active) |  |
